# Bioassay records: PubChem BioAssay, several laboratories
# Only some compounds are listed: those with a hit (about 3.6% of all), similar ones and a draw of the others.
# Bead autofluor = compound fluorescence in toxin protease inhibitor counterscreen; compound autofluorescence counterscreen, microsphere flow cytometry; active compounds read high; fluorescence intensity (no concentration beside the values); AID 624483; 360,000 compounds, 3.1% hits; in the data active = fluorescence intensity above about 16000; inconclusive = no clear call, values can overlap the other calls
# Anthrax LF inh2 = Bacillus anthracis LF protease inhibitors, primary screen, biochemical, multiplex microsphere, MLPCN library. Lethal factor (Bacillus anthracis), P15917. multiplex microsphere protease cleavage assay. inhibition, % at 10 µM. 360,000 compounds, 0.12% hits; also: plate controls were buffer without enzyme for full effect and enzyme alone for no effect
# BoNT-F LC inh = BoNT/F light chain protease inhibitors, primary screen, biochemical, flow cytometry, MLPCN library; Multiplex microsphere protease cleavage assay; inhibition, % at 10 µM; AID 588497, 2011; 360,000 compounds, 0.22% hits; in the data active = inhibition above about 35%, passing the limit was not always enough; inconclusive = no clear call, values can overlap the other calls; also: plate controls were buffer without enzyme for full effect and enzyme alone for no effect
# MazEF act = activators of E. coli MazEF toxin-antitoxin RNase, primary screen, biochemical, fluorescence, uHTS. 350,000 compounds, 0.32% hits. Endoribonuclease toxin MazF (Escherichia coli (strain K12)), P0AE70. FAM/BHQ RNA-DNA oligo cleavage fluorescence, 5 h. activation, % at 20 µM. AID 504720, 2011; in the data active = activation above about 50%
# BoNT-A LC inh2 = BoNT/A light chain protease inhibitors, primary screen, biochemical, flow cytometry, MLPCN library; Botulinum neurotoxin type A light chain protease (Clostridium botulinum A str. ATCC 3502); multiplex microsphere protease substrate cleavage; inhibition, % at 10 µM; 360,000 compounds, 0.17% hits; also: plate controls were buffer without enzyme for full effect and enzyme alone for no effect
# * marks the source's active call; other numbers are inactive results; ? = inconclusive; · = not tested or not shown; ! = a repeat was not active. Rule as the data show it, unless noted: active = inhibition above about 30%; inconclusive = no clear call, values can overlap the other calls; inactive = below that.
SMILES,Bead autofluor,Anthrax LF inh2,BoNT-F LC inh,MazEF act,BoNT-A LC inh2
CCOP(=O)(c1ccc(N(C)C)cc1)C(O)c1cccnc1 (stereo not given),4211,-23,?,4,-1
CCOC(=O)CCC1(C(=O)OC)C(=O)CCCCCC=C1C(=O)OC (stereo not given),3046,-3,-15,1,0
C=CCc1cc(OC)ccc1OCC(O)CN1CCN(c2ccc(OC)cc2)CC1 (stereo not given),22414*!,-2,-13,-4,?
Cn1nc(C(=O)NCc2ccc(F)cc2)c2ccccc2c1=O,22634*,-3,0,5,2
Cn1c(CSc2nc3ccccc3s2)n[nH]c1=S,3682,0,-14,8,0
CC(=O)NC12CC3CC(C)(C1)CC(NC(C)=O)(C3)C2,23165*,-2,4,2,?
CC1Cc2ccccc2N1C(=O)c1cnc2ccccn2c1=O (stereo not given),23725*,-2,-5,3,-2
O=C(O)C1CCCN1c1nc(-c2ccc(Cl)c(Cl)c2)cc(C(F)(F)F)n1 (stereo not given),3404,-7,6,2,0
CCOc1ccccc1NC(=S)N1CCC(NC(=O)NC23CC4CC(CC(C4)C2)C3)CC1,7203,0,1,-1,0
O=C(c1cccs1)N(Cc1ccco1)C1CCS(=O)(=O)C1 (stereo not given),22695*,1,5,0,3
CCN(C(=O)COC(=O)c1ccc(SC)cc1OC)C1CCS(=O)(=O)C1 (stereo not given),3665,-9,-2,-5,-1
COc1cccc(C(=O)CN(C(=O)c2ccc(Cl)c(Cl)c2)N2C(=O)c3ccccc3C2=O)c1,16849*,1,-7,-2,?
Cc1ccc(C(=O)NCN2CCN(c3ccccc3)CC2)cc1,?,2,9,5,0
COc1ccc(S(=O)(=O)Cc2ccccc2)cc1N,23710*,0,-5,-4,-2
O=C(N=Nc1c(O)[nH]c2ccccc12)Nc1ccccc1,3996,-14,-24,-14,0
COc1ccc(CCNC(=O)c2ccc(=O)[nH]n2)cc1OC,5644,5,3,1,0
CSc1ccc(/C=C/C(=O)OCC(=O)c2ccc[nH]2)cc1,3966,-6,-1,-8,0
CCn1c(SCc2nc(-c3ccccc3)no2)nnc1-c1ccco1,23800*,-4,-6,-4,-3
O=C(c1ccc(C(F)(F)F)cc1)c1c[nH]c(C(=O)NCCCn2ccnc2)c1,19564*,-1,1,-6,?
CCOc1ccc(S(=O)(=O)NCC(=O)OCc2nnc(-c3ccccc3)o2)cc1,3664,1,9,5,0
O=C(CSc1nc2ccccc2s1)CSc1nc2ccccc2s1,8021,1,-3,-22,1
COC(=O)c1ccc2c(=O)n(-c3ccc(OC)cc3)c(=S)[nH]c2c1,4365,-6,-2,4,-1
CCN(CC)C(=O)C1=C(C)N(Cc2ccccc2)C(=O)C(CC(=O)NC2CC2)C1 (stereo not given),3693,-5,4,9,0
Nc1nnnn1/N=C/c1ccccc1OCc1ccc(Cl)cc1Cl,22215*,0,2,-10,3
COc1cc(/C=C2\SC(=S)N(CC(=O)Nc3ccccn3)C2=O)cc(OC)c1OC,2410,24,19,-37,39*
SMILES,Bead autofluor,Anthrax LF inh2,BoNT-F LC inh,MazEF act,BoNT-A LC inh2
COC(=O)c1sc(NC(=O)CN2CCN(c3cccc(Cl)c3)CC2)c(C(=O)OC)c1C,4107,4,-1,-10,0
Cc1cccc(CSCCNC(=O)CSCc2ccc([N+](=O)[O-])cc2)c1,·,·,·,-10,·
Cc1ccc(-c2noc(CN(C(=O)C34CC5CC(CC(C5)C3)C4)C(C)C)n2)cc1,22906*,-3,-2,10,0
Cc1ccc2ccc(C3C(=O)c4ccccc4C3=O)nc2c1,8367,0,-12,85*,1
CC(=O)Nc1ccc2c(c1)nc1n2CCOC1,24292*,-2,-4,4,?
COc1cccc(CN2CCN(C(=O)c3cccc(OC)c3)CC2)c1,3553,18,3,1,0
COc1ccc(N2CCN(CCCNC(=O)c3cc4sccc4n3C)CC2)cc1,8039,-10,-7,1,-1
CC(=O)Nc1ccc(N=Cc2nc(-c3ccc(C)cc3)oc2O)cc1,4024,-5,-3,245*,0
CSc1ccc(NC(=O)NN(c2ccccc2)C2CCS(=O)(=O)C2)cc1 (stereo not given),3812,-12,3,4,-1
CC(=O)C(Sc1nn(C)c(=S)s1)C(=O)Nc1ccccc1 (stereo not given),23581*,-3,0,4,0
O=C(c1ccc(Br)o1)N1CCN(C/C=C/c2ccccc2)CC1,9557,-5,-3,1,0
Cn1cnnc1SC1CCCCC1NS(=O)(=O)c1ccccc1 (stereo not given),23278*,-3,-6,7,-3
C[C@@H]1CN([C@H](C)CO)C(=O)CCCn2nncc2CO[C@H]1CN(C)C(=O)c1ccccc1,3415,-1,-2,0,0
CCOc1ccc(C(=O)N(CN2CCCC2=O)c2cccc(Cl)c2)cc1,4259,2,-3,-1,0
CN1CCN(c2nc(-c3ccco3)cc(C(F)(F)F)n2)CC1,17518*,-2,-4,5,-4
CCCC1CCC(C2=N/C(=C\c3ccc(OC)c(OC)c3)C(=O)O2)CC1 (stereo not given),22779*,-1,-2,-4,0
COc1cc(CN2CCC(C(=O)N3CCN(c4ccccc4F)CC3)CC2)cc(OC)c1OC,16517*,-2,-3,4,-1
CC1(C)Cc2nc3sc4c(=O)n(CC(N)=O)cnc4c3cc2CO1,2937,-2,3,11,0
O=C(NCCNC(=O)c1cc(OCC(F)(F)F)ccc1OCC(F)(F)F)Nc1cccc(C(F)(F)F)c1,24354*,0,-8,-2,?
O=C1SCCN1N=Cc1ccc([N+](=O)[O-])o1,3739,-3,-3,-4,0
CCCCC(C(=O)NCCC(C)C)N(CCCN1CCOCC1)C(=O)c1snc(C(N)=O)c1N (stereo not given),20769*,1,0,0,0
C/C(=N\S(=O)(=O)c1ccc(C)cc1)N1CCN(S(=O)(=O)c2ccccc2)C1C(C)C (stereo not given),22111*,3,2,-13,1
Nn1c(SCC(=O)N2CCOCC2)nnc1-c1ccc(Cl)cc1Cl,8448,1,-4,3,-1
Cc1nc(NC(=O)c2oc3ccccc3c2C)sc1C(=O)N(C)C,24342*,-6,-3,6,-2
Cc1cc2c(c(=O)n1Cc1cccnc1)C(c1ccccc1)C(C#N)=C(N)O2 (stereo not given),3096,-10,-10,10,1
